Here are results for 57 compounds from PubChem BioAssay AID651813 (National Center for Advancing Translational Sciences (NCATS), 2012).

Among all 2,100 compounds or so, about 1,100 (52%) were called active. About 27% were inconclusive and are not listed. Calls follow the shape of the dose curve; as a rule, active = well fitted inhibition curve with a large enough effect; inconclusive = small, poorly fitted or top-dose-only effect; inactive = no such curve, though single readings can be large or run the other way. So high a share suggests a set chosen from earlier hits. The list shows a part of the results.
Potency is read from the fitted curve at half-maximal effect.

The target of this experiment is DNA dC->dU-editing enzyme APOBEC-3G (Homo sapiens) (UniProt Q9HC16). The experiment can be described thus: qHTS for inhibitors of Vif-A3G interactions: Cherry picks counterscreen.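 Also: hits raise yellow fluorescence by blocking Vif-driven A3G-eYFP degradation; nearly all actives have a fitted effect of over 70% in size.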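 As to max response: max response given as percent of control signal.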 To be noted: HeLa A3G-eYFP + Vif (tagged APOBEC3G with the HIV-1 protein that degrades it), eYFP fluorescence, 24 h. The text has this: The recent discovery and characterization of host restriction factors, which provide a potent defense to invading retroviruses, has provided new targets for antiviral drug development. APOBEC3G (A3G) and APOBEC3F (A3F) are potent cytidine deaminases that block HIV-1 replication; HIV-1 expresses the Vif protein, which counteracts A3G and A3F by binding to them and inducing their proteasomal degradation. The Vif-A3G and Vif-A3F interactions provide two potential targets for development of small molecules which can interfere with the ability of Vif to degrade A3G or A3F. […] To identify inhibitors that can interfere with Vif mediated degradation of A3G and A3F, we have developed Hela cell lines that stably express A3G or A3F tagged with eYFP at the C-terminal end (A3G-eYFP or A3F-eYFP, respectively) and Vif. In the absence of an inhibitor, Vif induces degradation of A3G-eYFP and A3F-eYFP, and the cells are not fluorescent. In the presence of an inhibitor, it is expected that Vif will be unable to degrade A3G-eYFP and/or A3F-eYFP, resulting in an increase in yellow fluorescence. In this counterscreen assay, Vif A3G was screened against the cherry picks ordered from the MLSMR. NIH Chemical Genomics Center [NCGC] NIH Molecular Libraries Probe Centers Network [MLPCN] MLPCN Grant: MH093245 Assay Submitter (PI): Vinay Pathak, National Cancer Institute
Chain of DNA dC->dU-editing enzyme APOBEC-3G (Homo sapiens) (Q9HC16 whole entry, looked up): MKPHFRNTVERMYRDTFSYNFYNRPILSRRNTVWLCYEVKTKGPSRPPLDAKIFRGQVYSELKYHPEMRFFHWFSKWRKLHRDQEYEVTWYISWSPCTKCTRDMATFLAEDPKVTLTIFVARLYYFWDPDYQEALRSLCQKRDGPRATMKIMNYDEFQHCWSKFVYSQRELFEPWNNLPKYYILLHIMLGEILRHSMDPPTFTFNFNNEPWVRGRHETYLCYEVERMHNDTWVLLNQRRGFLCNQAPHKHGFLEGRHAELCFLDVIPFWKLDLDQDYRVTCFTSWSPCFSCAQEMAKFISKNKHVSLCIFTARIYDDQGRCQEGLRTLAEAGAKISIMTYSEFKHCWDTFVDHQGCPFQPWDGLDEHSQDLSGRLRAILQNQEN
A3G-Vif cells were harvested from T225 flask and resuspended in phenol free OPTI-MEM medium with 5% FBS. Then 5 uL of 140,000 cells/mL resuspended cells was dispensed into each well of low base Aurora COC 1,536-well plates (black walled, clear bottom) using a Multidrop Combi dispenser. After overnight culture at 37 deg C with 5% CO2, a total of 23 nL of compounds at 5 selected concentrations from the NPC or positive control (2 mM stock of MG132) in DMSO was transferred to each well of the assay plate using a pintool (Kalypsys, San Diego, CA), and the plates were further incubated at 37 deg C with 5% CO2 for 24 hours. After that, the plates were measured on Acumen Explorer (TTP Lab Tech). The fluorescence was detected by 488 nm/Ex and […].
(Quantitative high-throughput screening tests each substance at several concentrations.)
As to `CCN(CC)c1ccc(N=Cc2c(O)n(CCC3=CCCCC3)c(=O)[nH]c2=O)cc1`, the Potency was 23.1 µM (active).

Consider `CCN(CC)c1ccc(/C=C2\C(=O)NC(=S)N(C)C2=O)o1`, for which the Potency is 14 µM (active). On to `CC(=O)OC1C2(CC3N4C(=O)C5(CO)SSC4(CC31O)C(=O)N5C)OC(C)C(C)(C)C2=O` (configuration not stated), for which the Potency is 12.5 µM (active). With `N#CC1=C(N)Oc2c(c(=O)sc3ccccc23)C1c1cccnc1` (configuration not stated), the Potency is 5.59 µM (active). Still for that read-out and setting: the result for `CC(C)c1ccc(N2C(=O)NC(=O)/C(=C\C=C\c3ccco3)C2=O)cc1` reads 14 µM (active); that for `Cc1ccccc1-n1c(/C=C/c2ccc(N(C)C)cc2)nc2ccccc2c1=O`, 1.46 µM (active). Regarding `COc1cc(C2C(C#N)=C(N)Oc3cc(O)ccc32)cc(OC)c1OC` (configuration not stated), the Potency is 1.77 µM (active).

In the case of `COc1ccc(-n2cnc3cc(C(=O)N4CCC5(CC4)OCCO5)ccc32)cc1`, the Potency is 9.94 µM (active). `Cc1cccc(-n2c(O)c(/C=C/C=Nc3ccccc3)c(=O)[nH]c2=O)c1`: the max response was 59.1% (inactive). Consider `Cc1cc(N(CCCl)CCCl)ccc1C=Cc1ccncn1`, for which the Potency was 20.6 µM (active). In the case of `Cc1cccc(-n2c(/C=C/c3ccc([N+](=O)[O-])o3)nc3ccccc3c2=O)c1`, the Potency is 5.17 µM (active).

`ClCCN(CCCl)c1ccc(C=Cc2ccncn2)cc1`: the max response was -8.89% (inactive). For `CCN1C(=O)/C(=C/c2ccc(N(CC)CC)cc2OC)C(=O)NC1=S`, the Potency was 18.4 µM (active). For `COc1cccc(C2=CC(c3cc(Br)ccc3F)n3nnnc3N2)c1` (configuration not stated), the Potency was 1.84 µM (active). As for `Cc1ccccc1-n1c(O)c(/C=C/C=Nc2ccccc2)c(=O)[nH]c1=O`, the max response is 55.1% (inactive). In the case of `NC(=Nc1ccccc1)NN=Cc1c[nH]c2ccccc12`, the Potency was 2.23 µM (active). As to `CC(=O)O[C@@]12CO[C@@H]1C[C@H](OC1OCC(O)C(O)C1O)[C@@]1(C)C(=O)[C@H](O)C3=C(C)[C@@H](OC(=O)[C@H](O)[C@@H](NC(=O)c4ccccc4)c4ccccc4)C[C@@](O)([C@@H](OC(=O)c4ccccc4)C12)C3(C)C` (some centres not stated), the Potency is 1.25 µM (active). For `O=c1c2ccccc2nc(/C=C/c2ccc([N+](=O)[O-])o2)n1-c1ccc(O)cc1`, the Potency was 8.86 µM (active). Turning to `CCN(CC)c1ccc(N=Cc2c(O)n(Cc3ccccc3)c(=O)[nH]c2=O)cc1`, the Potency is 13 µM (active). On to `CCN(CC)c1ccc2c(cc1=O)[C@@H](NC)CCc1cc(OC)c(OC)c(OC)c1-2`, for which the Potency is 2.5 µM (active).

Take `O=c1[nH]c(CN2CC=C(c3ccccc3)CC2)nc2scc(-c3ccccc3)c12`: the Potency is 8.2 µM (active). Turning to `CN1C(=O)C(=Cc2ccc(N3CCOCC3)o2)C(=O)N(C)C1=O`, the Potency was 23.1 µM (active). As for `O=C1NC(=S)SC1=Cc1ccc(N(CCCl)CCCl)cc1`, the Potency was 15.8 µM (active). As to `Cc1cc(/C=C2\C(=O)NC(=O)N(c3ccc(Br)cc3)C2=O)c(C)n1C`, the max response was 8.75% (inactive). Regarding `COc1ccc2nc(NC(=O)c3nc(S(=O)(=O)Cc4cccc(C)c4)ncc3Cl)sc2c1`, the max response is 58.8% (inactive). Turning to `CCS(=O)(=O)N1N=C(c2cccc(NS(C)(=O)=O)c2)CC1c1ccccc1` (configuration not stated), the Potency was 20.6 µM (active). Consider `CCN(CC)c1ccc(/C=C2\C(=O)NC(=S)N(c3ccc(OC)cc3OC)C2=O)o1`, for which the Potency was 18.4 µM (active). The same measure, in the same setting: as for `CN1C(=O)/C(=C/c2ccc(N3CCCCCC3)o2)C(=O)NC1=S`, the figure is 15.8 µM (active); as for `CC(=O)Nc1cccc(-c2ccnc3c2CC(C(=O)NCc2ccco2)O3)c1` (configuration not stated), 6.27 µM (active). With `Cc1ccc(CNC(=O)c2ccccc2NC(=O)c2nsc3ccccc23)cc1`, the Potency is 23.1 µM (active). In the case of `COc1cc2c(cc1O)[C@@H]1Cc3ccc(OC)c(O)c3CN1CC2`, the Potency was 12.5 µM (active). As for `Cc1c(Cl)cccc1NC(=O)c1oc2ccc(S(=O)(=O)N3CCC4(CC3)OCCO4)cc2c1C`, the Potency is 7.31 µM (active). On the same count and under the same terms, as for `CCN(CC)c1ccc(C=C2C(=O)N(C)C(=S)N(C)C2=O)o1`, the figure is 6.27 µM (active); as for `O=C1NC(=O)N(c2ccc3c(c2)OCO3)C(=O)/C1=C/c1ccc(N2CCCCC2)o1`, 23.1 µM (active); as for `Cc1cccc(-n2c(/C=C/c3c(C)[nH]c4ccccc34)nc3ccccc3c2=O)c1`, 18.4 µM (active). In the case of `COc1ccc(-n2c(/C=C/c3ccc(O)c(OC)c3)nc3ccccc3c2=O)cc1`, the Potency is 23.1 µM (active). `Cc1cccc(CN2CCCC(C(=O)c3cccc(OC(C)C)c3)C2)n1` (configuration not stated): the max response is 2.93% (inactive). Consider `C=C1C(=O)OC2C1CCC(C)C1(O)C=CC(=O)C21C` (configuration not stated), for which the Potency was 8.86 µM (active). Consider `CN(C)c1ccc(C(=O)c2ccc(N(C)C)cc2)cc1`, for which the Potency is 1.58 µM (active). As to `Nc1ccc2c3c(cccc13)-c1ccccc1-2`, the Potency is 2.31 µM (active). Consider `CCCCn1c(O)c(C(=O)/C=C/c2c[nH]c3ccccc23)c(=O)[nH]c1=O`, for which the Potency is 4.44 µM (active). Still for that read-out and setting: the result for `CN1C(=O)C(=Cc2ccc(N3CCCCC3)o2)C(=O)N(C)C1=S` reads 2.91 µM (active); that for `CN1C(=O)/C(=C\c2ccc(N3CCCCC3)o2)C(=O)NC1=S`, 17.7 µM (active). With `Cc1nn(Cc2ccccc2)c(C)c1C(=O)OCC(=O)Nc1ccccc1SCC#N`, the Potency is 15.8 µM (active). As to `O=c1nc(/C=C/c2ccc(Cl)cc2Cl)cc(C(F)(F)F)[nH]1`, the Potency was 17.7 µM (active). Turning to `Cc1cc(N2CCCC2)ccc1C=C(C#N)C#N`, the Potency is 11.6 µM (active). As to `CC1=CC(=Cc2sc3ccccc3[n+]2C)C=C(C)O1`, the Potency is 20.6 µM (active).

Take `C=CCn1c(O)c(C(C)=Nc2ccc(N(CC)CC)cc2)c(=O)[nH]c1=O`: the Potency was 9.94 µM (active). With `CC(C)c1ccc(N2C(=O)NC(=O)/C(=C/C=C/c3ccco3)C2=O)cc1`, the Potency is 14 µM (active).

Regarding `O=Cc1c(C(=O)O)n(Cc2ccc(Cl)cc2)c2ccccc12`, the Potency was 3.66 µM (active).

Turning to `COc1ccc(-c2ccc(OC)c(OC)c2OC)cc1`, the Potency is 3.96 µM (active). As for `CCCCNC(=O)/C(C#N)=c1\s/c(=C\c2ccccc2OC(F)F)c(=O)n1CCCOC`, the Potency was 18.4 µM (active).

As for `O=C1NC(=O)N(c2ccc3c(c2)OCO3)C(=O)/C1=C\c1ccc(N2CCCCC2)o1`, the Potency was 20.6 µM (active).

For `CN1C(=O)C(=Cc2ccc(N3CCOCC3)o2)C(=O)N(C)C1=S`, the Potency is 20.6 µM (active). `O=C(Cc1ccccc1)c1ccccn1`: the Potency is 12.5 µM (active). As for `CN1/C(=C\C=C2C(=O)NC(=O)NC2=O)C(C)(C)c2ccccc21`, the Potency is 2.91 µM (active). Still for that read-out and setting: the result for `CN1CCN(c2ccc(/C=C3\C(=O)NC(=S)N(c4cccc(Br)c4)C3=O)o2)CC1` reads 16.4 µM (active).
